PI5P4Ka inh: inhibitors of human PI5P4K alpha; max response, %; 1.2% of 330,000 active; PI5P4Kalpha enzyme, ADP-Glo luminescence, 60 min; hits give low values; P48426; active means max response of -50% or lower; inconclusive means between -30% and -50%; inactive means -30% or higher; further: value at the top dose of about 77 µM
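Human PI5P4Kalpha with substrate in 0.038 M HEPES pH 7.4, 0.28 mM EGTA, 0.1% CHAPS, 5% DMSO; reaction started with 5 microM ATP (final), 60 min at room temperature. ADP formed read by ADP-Glo luminescence.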
BAZ2B inh: blocks human BAZ2B | Q9UIF8 | AlphaScreen BAZ2B-H3K14Ac peptide displacement | Potency, µM (titrated, usually from 114 µM), usual class: inhibitors | 4.4% of 360,000 active | AID 504333; further: nearly all actives have a fitted effect of over 60% in size
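Multi-concentration screen (max 110 uM) measuring displacement of acetylated histone H3 peptide from BAZ2B by AlphaScreen, using 50 nM protein, 50 nM peptide and 10 ug/mL streptavidin donor plus Ni-chelate acceptor beads.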
HP1b chromo inh: inhibitors of HP1-beta chromodomain binding to methylated histone tails; AID 540317; Potency, µM (highest dose often 114 µM), hits mostly inhibitors; P83916; 0.56% of 390,000 active; AlphaScreen HP1-beta / biotin-H3K9me3 peptide binding; further: nearly all actives have a fitted effect of over 70% in size
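Compound inhibition of the preformed complex between 50 nM HP1-beta and 50 nM biotinylated H3K9me3 peptide was read by AlphaScreen. Buffer was PBS pH 7.4 with 0.01% Tween-20. Incubations ran 30 min at room temperature, with 10 ug/mL donor/acceptor beads.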
JMJD2A Tudor inh: inhibitors of human JMJD2A Tudor domain; AlphaScreen JMJD2A-Tudor / H3K4me3 peptide binding; Potency, µM (titrated, usually from 114 µM), usual class: inhibitors; 4.4% of 390,000 active; further: nearly all actives have a fitted effect of over 50% in size
Target sequence (O75164 whole entry, looked up, the tested form may be a part): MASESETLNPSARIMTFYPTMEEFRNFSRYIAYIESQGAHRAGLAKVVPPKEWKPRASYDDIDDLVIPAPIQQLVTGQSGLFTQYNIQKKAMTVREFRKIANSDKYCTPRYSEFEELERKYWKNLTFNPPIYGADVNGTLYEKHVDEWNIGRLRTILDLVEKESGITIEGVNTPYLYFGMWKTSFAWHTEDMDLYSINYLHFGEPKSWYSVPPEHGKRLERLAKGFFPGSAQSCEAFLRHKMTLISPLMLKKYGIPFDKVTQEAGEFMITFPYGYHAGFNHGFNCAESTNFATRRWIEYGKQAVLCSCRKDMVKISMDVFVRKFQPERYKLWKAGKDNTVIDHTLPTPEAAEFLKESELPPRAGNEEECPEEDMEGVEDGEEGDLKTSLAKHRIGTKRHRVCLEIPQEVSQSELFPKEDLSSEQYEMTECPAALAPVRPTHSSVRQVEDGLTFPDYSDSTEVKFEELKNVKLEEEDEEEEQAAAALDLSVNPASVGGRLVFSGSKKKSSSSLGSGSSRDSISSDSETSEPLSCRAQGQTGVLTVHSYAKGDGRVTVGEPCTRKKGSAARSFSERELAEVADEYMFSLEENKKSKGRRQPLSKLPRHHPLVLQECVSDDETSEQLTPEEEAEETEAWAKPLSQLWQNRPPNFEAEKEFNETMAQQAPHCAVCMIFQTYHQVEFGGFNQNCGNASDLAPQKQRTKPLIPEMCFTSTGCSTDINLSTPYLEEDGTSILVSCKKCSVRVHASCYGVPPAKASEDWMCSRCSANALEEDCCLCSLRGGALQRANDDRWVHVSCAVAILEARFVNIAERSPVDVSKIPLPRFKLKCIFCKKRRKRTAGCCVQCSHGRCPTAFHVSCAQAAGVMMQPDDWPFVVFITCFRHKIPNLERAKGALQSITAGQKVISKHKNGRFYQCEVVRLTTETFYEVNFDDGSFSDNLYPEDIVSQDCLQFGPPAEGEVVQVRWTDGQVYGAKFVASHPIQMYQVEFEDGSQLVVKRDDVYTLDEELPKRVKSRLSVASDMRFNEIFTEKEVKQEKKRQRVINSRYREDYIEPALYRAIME
PLK1 PBD block: inhibitors of human PLK1 polo-box domain binding; Potency, µM, most hits filed as inhibitors; AID 720504; 2.8% of 360,000 active; Plk1 PBD binding of FITC phosphopeptide, fluorescence polarization; P53350; further: series mostly up to about 57 µM; nearly all actives have a fitted effect of over 65% in size
G9a block: inhibitors of human histone lysine methyltransferase G9a | G9a H3K9 monomethylation, AlphaScreen, 2 h | Potency, µM (doses to about 102 µM), most hits filed as inhibitors | 8.8% of 350,000 active | AID 504332; further: nearly all actives have a fitted effect of over 75% in size
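AlphaScreen read-out: biotin-H3K9 peptide (500 nM) methylation by 20 nM enzyme with 20 uM SAM, 2 h at room temperature after 15 min compound preincubation; anti-monomethyl H3K9 antibody plus donor/acceptor beads, 10 min dark.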
Numbers stand for hits; 0 = inactive; ? = inconclusive; - = no result given; ! = not confirmed by another sample; [ ] = remark or other dose. A selection: hits, their analogues and other compounds. The true share with any hit is near 12%. Unless noted, the call rests on the fitted dose curve; in most records, active means well fitted curve in the direction sought with a large enough effect; inconclusive means small, poorly fitted or top-dose-only effect, or another doubt; inactive means no such curve, though single readings can be large; an effect the other way counts as inactive or inconclusive.

SMILES	PI5P4Ka inh	BAZ2B inh	HP1b chromo inh	JMJD2A Tudor inh	PLK1 PBD block	G9a block
C[C@@H]1CN([C@@H](C)CO)C(=O)CCCn2nncc2CO[C@@H]1CN(C)C(=O)Oc1cccc2ccccc12	0	-	-	-	0	-
COc1ccc(OCC(=O)N2CCN(Cc3cc(=O)n4nc(-c5ccccc5C)sc4n3)CC2)cc1	-	0	0	0	-	0
O=C1N=NC2=C1c1c3ccccc3c(O)n1CC2	0	0	?	0	0	0
CC(CO)(CO)N=Cc1c(O)n(-c2cccc3ccccc23)c(=O)[nH]c1=O	0	0	0	0	0	0
O=C1NC(=O)C(=Cc2ccc(N3CCOCC3)o2)C(=O)N1	0	?	0	0	0	?
COc1cc2c(cc1O)[C@H]1Cc3ccc(OC)c(O)c3CN1CC2	-	-	-	-	-	0[21.5 µM]
CC(C)(C)NC(=S)/N=C(\N)N[N+](=O)[O-]	0	?	0	0	0	22.4µM
CCCCCN1C(=O)c2ccccc2[C@@]2(C(=O)OCC)Cc3cc(OC)ccc3[C@@H]12	0	-	-	-	5.3µM	-
O=C(c1ccc(N2CCCCC2)c([N+](=O)[O-])c1)N1CCC2(CC1)OCCO2	0	0	0	0	0	?
Cc1cccc(NC(=O)Cn2cc(C(=O)c3ccccc3)c3ccccc32)c1C	-	0	0	0	-	0
CN1CCC2(CC1)NC(=O)c1ccccc1N2	0	0	0	0	0	0
Oc1ccccc1/C=N/NP(=S)(c1ccccc1)c1ccccc1	0	-	0	0	0	0
CCC1(C)OC(c2ccccc2)=C/C(=C/C=C2C(=O)NC(=O)NC2=O)O1 (centres undefined)	0	39.8µM	0	?	0	50.1µM
NS(=O)(=O)c1cc(C(=O)OCC(=O)Nc2ccc3[nH]c(=O)[nH]c3c2)ccc1Cl	0	0	0	0	0	1.41µM
COc1cccc(C(C(=O)NCc2ccco2)N(Cc2ccco2)C(=O)Cn2nnc3ccccc32)c1 (centres undefined)	0	0	0	0	0	0
C[C@@H]1CC([C@H](O)CC2CC(=O)NC(=O)C2)C(=O)[C@@H](C)C1 (some centres undefined)	-	-	-	-	-	0
COc1ccc(CCNC(=O)c2ccc3c(c2)N(Cc2cccc(Cl)c2)C(=O)CS3)cc1OC	-	0	0	0	-	?
Cc1cccc(N2C(=O)NC(=O)/C(=C/c3ccc(-c4ccc(C(=O)O)c(Cl)c4)o3)C2=O)c1	-	0	-	-	-	10µM
NC1C=CC=C(C(=O)O)C1 (centres undefined)	0	-	0	0	0	3.2µM
N#CC1=C(N)Oc2c(c(=O)sc3ccccc23)C1c1cccnc1 (centres undefined)	-62.7	0	0	0	0	0
CC1=NCCc2c1[nH]c1cc(O)ccc21	0	0	0	0	1.19µM	1.41µM!
N[C@@H](Cc1c[nH]c2ccccc12)c1nnc(SCc2ccccc2)o1	0	?	0	0	0	-
O=c1[nH]c(SCc2n[nH]c(=S)n2-c2ccccc2)nc2ccccc12	0	0	0	7.94µM	0	?
CCn1nc(/C=C/c2ccccc2)nc2c(=O)n(C)c(=O)nc1-2	0	0	0	0	23.8µM	-
CC1CC[C@@]2(OC1)OC1C(O)C3C4CC[C@H]5CC(O[C@@H]6O[C@@H](CO)[C@H](OC7OC(CO)C(O)C(OC8OCC(O)C(O)[C@H]8O)[C@@H]7O[C@@H]7OC(CO)[C@H](O)[C@@H](O[C@@H]8OC(CO)C(O)C(O)C8O)C7O)C(O)C6O)C(O)C[C@]5(C)C4CC[C@]3(C)C1C2C (some centres undefined)	-	-	-	-	-	0[2.33 µM]
SMILES	PI5P4Ka inh	BAZ2B inh	HP1b chromo inh	JMJD2A Tudor inh	PLK1 PBD block	G9a block
NS(=O)(=O)c1nc[nH]c1[N+](=O)[O-]	0	-	0	20µM	0	-
C=CCn1c(C2CC2)n[nH]c1=S	0	0	0	?	0	45µM
CN1C[C@H](C(=O)N[C@@]2(C)O[C@@]3(O)C4CCCN4C(=O)C(Cc4ccccc4)N3C2=O)C[C@H]2c3cccc4[nH]cc(c34)C[C@H]21 (some centres undefined)	-	-	-	-	-	0[2.33 µM]
CCOCCCn1c(N)c(C(=O)Nc2sc3c(c2C(=O)OC)CCCC3)c2nc3ccccc3nc21	-	?	0	0	0	5.62µM
Cc1ncsc1CCOC(=O)c1ccc([N+](=O)[O-])cc1	0	?	0	?	0	?
N#CC(C#N)=NNc1ccc([N+](=O)[O-])cc1	0	40µM	?	?	0	32µM
CN(C)c1ccc(NC(=O)CN2C(=O)CN=C(c3ccccc3)c3ccccc32)cc1	0	39.8µM	?	56.2µM	0	-
O=[N+]([O-])/C=C/c1c(Cl)cccc1Cl	0	-	0	39.8µM	2.67µM	-
O=C1N(c2nncs2)CCN1[N+](=O)[O-]	0	0	0	0	0	0[12.7 µM]
COc1ccc(C2N(c3cc(C)on3)C(=O)C3CCCN32)cc1 (centres undefined)	0	0	0	?	0	35.5µM
COc1ccc(NC(=O)CCc2nc(C3=CCN(Cc4cccc(Cl)c4)CC3)no2)c(OC)c1	-	?	0	?	-	?
CCOP(=S)(OCC)Oc1ccc2c(C)c(Cl)c(=O)oc2c1	0	-	0	0	0	0
CN(c1ccccc1N(C)S(=O)(=O)c1ccccc1)S(=O)(=O)c1ccccc1	0	-	0	0	0	-
CCN(C[C@H]1N[C@@](CC)(C(=O)OC)[C@H]2C(=O)N(Cc3ccccc3)C(=O)[C@@H]12)S(=O)(=O)c1ccc(OC)cc1	0	-	0	0	0	-
COc1ccccc1CNCc1cc(OC)c(OC)cc1OC	-	50µM	?	2.5µM	0	3.2µM
Fc1ccccc1CNCCc1ccc2c(c1)OCO2	0	0	0	70.8µM	0	39.8µM
CC[C@H](C)[C@H](NC(=O)[C@@H]1CCCN1C(=O)[C@H](CCC(=O)O)NC(=O)[C@@H](NC(=O)[C@H](Cc1ccccc1)NC(=O)[C@@H]1CCCN1C(=O)[C@@H](N)Cc1ccc(O)cc1)C(C)C)C(=O)O	-	-	-	-	-	0
COc1ccc(CC2NCC(O)C2OC(C)=O)cc1 (centres undefined)	0	-	0	0	0	-
COc1ccc2c(c1)CCC1C2CC[C@@]2(C)C1CC[C@@H]2NCCCCCCN1C(=O)C=CC1=O (some centres undefined)	-	-	-	-	-	2.51µM
C#CCN(C)[C@@H](C)Cc1ccccc1	-	-	-	-	-	0[12.7 µM]
CC(C)c1c(CN(C)[C@@H](C)Cc2ccccc2)n(C)n(-c2ccccc2)c1=O	-	-	-	-	-	0[5.15 µM]
CC(C)CC[C@@H](O)[C@](C)(O)C1CC[C@@]2(O)C3=CC(=O)[C@@H]4C[C@@H](O)[C@@H](O)C[C@]4(C)C3CC[C@]12C (some centres undefined)	0	-	0	0	0	-
CC1=C2[C@@H]3OC(=O)[C@@H](C)[C@@H]3CC[C@]2(C)C=CC1=O	-	-	-	-	-	0[12.7 µM]
CCOC(=O)c1c(C)n(Cc2ccccc2)c2ccc(O)cc12	0	?	0	?	0	32µM
NC(N)=NCCC[C@H](N)C(=O)O	-	-	-	-	-	0[12.7 µM]
O=C(c1ccccc1Cl)N1CCC(c2nc3ccccc3s2)CC1	-	0	0	0	-	0
CCOc1ccc2c3c1O[C@H]1[C@@H](O)C=C[C@H]4[C@@H](C2)N(C)CC[C@@]341	-	-	-	-	-	0[2.33 µM]
Cc1cc(C)n(-c2ccc(NN=C(C#N)C#N)cc2)n1	0	32µM	0	?	0	-

Assay outcomes from PubChem BioAssay.
